One may read the inhibition as the change of the read-out against control, counted positive when it falls.

Values joined by “and” are separate entries in the source; they are usually repeats but may differ in a detail not shown here. Equal values may be shown once. About 1,900 (0.59%) of roughly 320,000 compounds were called active. Rule as the data show it: active = inhibition mostly above about 10% (no sharp cut-off); inactive = mostly below about 6.7%. This excerpt belongs to a sample that is enriched for actives. Some structures have more than one record in an assay (separate samples or runs), and their calls can disagree.

Chain of Protein LANA1 (Human herpesvirus 8 type P (isolate GK18)) (Q9QR71 whole entry, looked up): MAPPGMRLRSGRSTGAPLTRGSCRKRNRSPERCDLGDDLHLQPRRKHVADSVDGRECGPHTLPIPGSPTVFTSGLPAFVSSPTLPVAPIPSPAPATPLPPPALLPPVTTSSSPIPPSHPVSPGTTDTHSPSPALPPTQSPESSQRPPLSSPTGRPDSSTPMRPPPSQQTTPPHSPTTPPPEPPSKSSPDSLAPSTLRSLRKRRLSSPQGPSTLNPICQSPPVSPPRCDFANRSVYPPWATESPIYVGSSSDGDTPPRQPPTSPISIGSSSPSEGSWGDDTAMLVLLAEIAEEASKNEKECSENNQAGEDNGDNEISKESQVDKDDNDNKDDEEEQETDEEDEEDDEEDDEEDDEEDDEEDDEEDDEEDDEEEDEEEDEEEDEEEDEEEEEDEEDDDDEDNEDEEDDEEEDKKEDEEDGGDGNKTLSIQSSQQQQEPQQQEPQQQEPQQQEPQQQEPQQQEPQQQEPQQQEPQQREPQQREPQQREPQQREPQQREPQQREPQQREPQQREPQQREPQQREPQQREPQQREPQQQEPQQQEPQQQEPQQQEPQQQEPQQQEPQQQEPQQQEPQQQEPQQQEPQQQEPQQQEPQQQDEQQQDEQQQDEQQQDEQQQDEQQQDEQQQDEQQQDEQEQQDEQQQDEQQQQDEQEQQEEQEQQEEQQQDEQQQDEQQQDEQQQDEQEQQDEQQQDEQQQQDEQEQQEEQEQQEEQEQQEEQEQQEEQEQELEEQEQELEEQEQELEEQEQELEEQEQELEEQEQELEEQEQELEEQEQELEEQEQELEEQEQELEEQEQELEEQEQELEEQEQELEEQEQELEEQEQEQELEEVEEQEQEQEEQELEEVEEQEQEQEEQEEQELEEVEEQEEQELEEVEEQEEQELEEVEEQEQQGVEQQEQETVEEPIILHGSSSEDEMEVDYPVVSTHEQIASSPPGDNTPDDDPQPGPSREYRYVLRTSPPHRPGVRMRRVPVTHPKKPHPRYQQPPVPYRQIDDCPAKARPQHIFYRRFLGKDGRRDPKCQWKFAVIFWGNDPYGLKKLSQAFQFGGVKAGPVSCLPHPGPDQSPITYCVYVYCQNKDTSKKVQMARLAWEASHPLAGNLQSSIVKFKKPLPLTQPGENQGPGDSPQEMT

The assay has as its target Protein LANA1 (Human herpesvirus 8 type P (isolate GK18)) (UniProt Q9QR71). Put plainly: blockers of LANA interaction with H2A/H2B – biochemical, FP readout, HTS, primary screen (AID 2629). Conditions: cell-free LANA-H2A/H2B peptide, fluorescence polarization, stronger effect = higher value, concentration not given here. A general note: Polarisation of emitted light reports the rotation of a fluorescent probe.
For the compound `O=C(Nc1ccccc1)/C(=C\c1ccco1)NC(=O)c1ccco1`, the inhibition was 4.48% (inactive). For the compound `Cc1nnc(-c2ccc(Oc3ccc(C)c(C)c3)c([N+](=O)[O-])c2)o1`, the inhibition was 0.884% (inactive). As for `CC1(C)CCc2nc(SCc3ccccc3)c(C#N)cc2C1`, the inhibition is -3.11% (inactive). As for `COc1cc(N/C=C2\CC(=O)NC(C)=C2C#N)cc(OC)c1OC`, the inhibition is 1.67% (inactive).

Regarding `O=C(NCCCN1CCOCC1)c1ccc2c(c1)N(Cc1cccc(F)c1)C(=O)c1ccccc1S2`, the inhibition was -7.56% (inactive). With `O=C(NCC12CC3CC(C1)CC(CNC(=O)N1CCCC1)(C3)C2)N1CCCC1`, the inhibition is -3.32% (inactive). Consider `COc1ccc(NC(=O)CSc2nc(SC)ns2)c(OC)c1`, for which the inhibition is 0.787% (inactive). Turning to `CCN(C(=O)CSc1cccc[n+]1[O-])c1ccccc1`, the inhibition is -3% (inactive). In the case of `COc1ccc2oc(=N)c(C(=O)Nc3ccc(Br)cc3)cc2c1`, the inhibition is 1.77% (inactive). As for `CN(CCOc1ccc(CC2SC(=O)NC2=O)cc1)c1ccccn1` (stereo not given), the inhibition was 11.3% (active) and 1.08% (inactive).

Turning to `C=CCC[C@@H](Cc1ccc(F)cc1)C(=O)OC[C@H](Cc1c[nH]c2ccccc12)NC(=O)[C@@H](CC=C)CC(=O)N(CCO)Cc1ccccc1`, the inhibition is 3.67% (inactive). For `O=C(N1CCCC1)C12CC3CC(C1)CC(C(=O)N1CCCC1)(C3)C2`, the inhibition was 15.6% (active). As for `CC(C)(C)c1ccc(C(=O)NCc2nnc(SCC(=O)N3CCCc4ccccc43)n2-c2ccccc2)cc1`, the figure is 2.13% (inactive); as for `COc1ccccc1NC(=O)COC(=O)CNC(=O)C1CCCCC1`, 2.31% (inactive).

Consider `O=C(CSC1=Nc2ccccc2C2=NC(CC(=O)NCc3ccco3)C(=O)N12)NCc1ccco1` (stereo not given), for which the inhibition is -2.02% (inactive). Consider `COc1cc(OC)c(OC)cc1CN1CCN(C(=O)c2cccc3ccccc23)CC1`, for which the inhibition was 0.329% (inactive). Take `COC(=O)c1ccc(SCc2ccccc2)nc1`: the inhibition is 60.3% (active). As to `COC(=O)[C@H](Cc1ccccc1)NC(=O)[C@@H]1C[C@H]1[C@@H](NC(=O)OCc1ccccc1)c1ccccc1`, the inhibition was 14.2% (active). As for `O=C(CN1CCN(c2cccc(Cl)c2)CC1)Nc1ccc(S(=O)(=O)N2CCOCC2)cc1`, the inhibition was 145% (active). The figure for `O=S(=O)(Nc1ccccc1N1CCOCC1)c1ccc(Cl)s1` is 4.05% (inactive); for `CCCCNC(=O)OCCSCCS(=O)(=O)c1ccc(Cl)cc1` it is -3.62% (inactive). Turning to `Cc1ccc(C2NC(C(=O)O)CS2)cc1` (stereo not given), the inhibition was 1.22% (inactive). As for `COc1cc(NC(=O)COC(=O)CSc2ccc3ccccc3c2)c(C)cc1[N+](=O)[O-]`, the figure is 10.3% (active). Regarding `O=C(NCCN1CCOCC1)c1cc(-c2cccs2)nc2ccccc12`, the inhibition was 14% (inactive).

`Cc1cc(NC(=O)COC(=O)COc2ccc(Cl)cc2C)c([N+](=O)[O-])cc1C`: the inhibition was 18.3% (active).
